The supplement of paper PMC10849652
Of roughly 7,900 targets only a part is listed; those with a hit were picked by preference. About 0.6% of all pairs of compound and target were hits.

What was measured:
Assay in all cases: log2 fold change, soluble protein after heating vs DMSO (PISA); higher = thermal stabilisation; K562 cells, 10 uM, 30 min; active = over 0.2 and 3.5 SD of the protein, either way, in both replicates (recomputed)
[1] = compound: C1=CC=C(C=C1)[C@H](COC2=CC3=C(C=C2)NC(=O)N3)NC(=O)C4=CC=CN(C4=O)CC5=CC(=C(C=C5)F)F
Method in brief: (§1)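 K562 cells (2×10^6 cells/mL) were treated with 10 μM compound for 30 min, and aliquots were heated for 3 min over 48°C-58°C. Pooled aliquots were extracted in PBS with 0.5% NP-40 at 4°C, and the supernatant after 21,000xg for 90 min was measured by TMTpro 16plex LC-MS/MS with channel sums equalised. Reported thermal stability, relative to control samples and from duplicates, is a log2 fold change.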

[2] = compound: CC1=C(SC2=C1C(=N[C@H](C3=NN=C(N32)C)CC(=O)N)C4=CC=C(C=C4)Cl)C
Method in brief: as §1

[3] = compound: CC1=C2C(=CC=C1)N=C(N(C2=O)C3=CC=CC=C3C)CN4C=NC5=C(N=CN=C54)N
Method in brief: as §1

[4] = compound: Cc1sc2c(c1C)C(c1ccc(Cl)cc1)=N[C@@H](CC(=O)OC(C)(C)C)c1nnc(C)n1-2
Method in brief: as §1

[5] = compound: c1ccc([C@@H]2C[C@H]2NC2CCNCC2)cc1
Method in brief: as §1

Measured: log2 fold change

VPS39 (UniProt Q96JC1)
inactive: [1] -0.087 | [2] 0.018 | [3] 0.071 | [4] -0.009 | [5] -0.052

UBE2S (UniProt Q16763)
Chain of UniProt Q16763 (Q16763 whole entry, looked up): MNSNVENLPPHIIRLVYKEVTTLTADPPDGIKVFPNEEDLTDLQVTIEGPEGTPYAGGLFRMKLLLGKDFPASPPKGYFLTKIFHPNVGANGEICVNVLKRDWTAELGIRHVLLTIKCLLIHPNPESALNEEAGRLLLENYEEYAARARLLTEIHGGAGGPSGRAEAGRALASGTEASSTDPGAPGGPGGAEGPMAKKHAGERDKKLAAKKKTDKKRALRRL
inactive: [1] 0.002 | [2] 0.053 | [3] 0.106 | [4] 0 | [5] 0.013

UBE4A isoform 2 (UniProt Q14139)
inactive: [1] -0.051 | [2] -0.067 | [3] 0.013 | [4] 0.013 | [5] 0.081

VPS51 (UniProt Q9UID3)
Chain of UniProt Q9UID3 (Q9UID3 whole entry, looked up): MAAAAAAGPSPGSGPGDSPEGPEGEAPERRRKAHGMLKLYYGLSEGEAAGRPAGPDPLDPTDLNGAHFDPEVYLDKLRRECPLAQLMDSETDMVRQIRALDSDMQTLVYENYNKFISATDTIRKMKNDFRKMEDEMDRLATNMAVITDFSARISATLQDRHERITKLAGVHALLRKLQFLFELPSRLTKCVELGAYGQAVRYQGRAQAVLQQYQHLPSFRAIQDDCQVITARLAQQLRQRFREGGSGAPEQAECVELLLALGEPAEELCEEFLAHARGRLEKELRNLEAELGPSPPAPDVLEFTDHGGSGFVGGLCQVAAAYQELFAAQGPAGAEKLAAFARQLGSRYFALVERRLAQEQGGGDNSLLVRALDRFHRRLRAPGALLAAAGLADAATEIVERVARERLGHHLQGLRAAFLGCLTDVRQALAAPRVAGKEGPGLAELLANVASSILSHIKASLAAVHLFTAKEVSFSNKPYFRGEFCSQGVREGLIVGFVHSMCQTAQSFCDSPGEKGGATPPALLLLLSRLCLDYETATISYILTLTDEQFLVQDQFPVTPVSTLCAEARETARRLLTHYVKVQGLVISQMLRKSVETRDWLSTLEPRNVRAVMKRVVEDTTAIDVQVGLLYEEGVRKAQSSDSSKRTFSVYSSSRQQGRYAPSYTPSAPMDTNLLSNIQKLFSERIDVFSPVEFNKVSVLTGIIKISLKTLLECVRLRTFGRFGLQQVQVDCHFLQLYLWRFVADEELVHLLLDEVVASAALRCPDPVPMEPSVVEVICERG
inactive: [1] -0.047 | [2] 0.026 | [3] 0.047 | [4] -0.048 | [5] -0.044

UBE2E3 (UniProt Q969T4)
inactive: [1] -0.076 | [2] 0.119 | [3] 0.115 | [4] -0.088 | [5] -0.023

TRIP10 isoform 2 (UniProt Q15642)
inactive: [1] -0.039 | [2] 0.085 | [3] 0.222 | [4] 0.03 | [5] -0.026

UFL1 (UniProt O94874)
inactive: [1] -0.072 | [2] 0.012 | [3] 0.039 | [4] 0.001 | [5] -0.066

UPF3B (UniProt Q9BZI7)
Chain of UniProt Q9BZI7 (Q9BZI7 whole entry, looked up): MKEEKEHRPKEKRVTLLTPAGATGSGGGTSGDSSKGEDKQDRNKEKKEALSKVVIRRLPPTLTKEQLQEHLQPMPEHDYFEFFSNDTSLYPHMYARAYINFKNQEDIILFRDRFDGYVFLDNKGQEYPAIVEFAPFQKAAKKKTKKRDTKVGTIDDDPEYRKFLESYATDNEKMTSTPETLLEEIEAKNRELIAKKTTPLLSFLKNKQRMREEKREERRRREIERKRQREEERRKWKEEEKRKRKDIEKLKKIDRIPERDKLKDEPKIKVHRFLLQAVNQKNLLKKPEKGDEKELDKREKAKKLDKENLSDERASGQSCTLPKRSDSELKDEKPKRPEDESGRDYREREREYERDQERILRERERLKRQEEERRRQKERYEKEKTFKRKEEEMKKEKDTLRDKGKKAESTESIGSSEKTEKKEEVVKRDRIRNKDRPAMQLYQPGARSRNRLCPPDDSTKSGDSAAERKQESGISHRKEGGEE
inactive: [1] 0.259 | [2] -0.211 | [3] -0.161 | [4] 0.363 | [5] -0.001

XPO1 (UniProt O14980)
Chain of UniProt O14980 (O14980 whole entry, looked up): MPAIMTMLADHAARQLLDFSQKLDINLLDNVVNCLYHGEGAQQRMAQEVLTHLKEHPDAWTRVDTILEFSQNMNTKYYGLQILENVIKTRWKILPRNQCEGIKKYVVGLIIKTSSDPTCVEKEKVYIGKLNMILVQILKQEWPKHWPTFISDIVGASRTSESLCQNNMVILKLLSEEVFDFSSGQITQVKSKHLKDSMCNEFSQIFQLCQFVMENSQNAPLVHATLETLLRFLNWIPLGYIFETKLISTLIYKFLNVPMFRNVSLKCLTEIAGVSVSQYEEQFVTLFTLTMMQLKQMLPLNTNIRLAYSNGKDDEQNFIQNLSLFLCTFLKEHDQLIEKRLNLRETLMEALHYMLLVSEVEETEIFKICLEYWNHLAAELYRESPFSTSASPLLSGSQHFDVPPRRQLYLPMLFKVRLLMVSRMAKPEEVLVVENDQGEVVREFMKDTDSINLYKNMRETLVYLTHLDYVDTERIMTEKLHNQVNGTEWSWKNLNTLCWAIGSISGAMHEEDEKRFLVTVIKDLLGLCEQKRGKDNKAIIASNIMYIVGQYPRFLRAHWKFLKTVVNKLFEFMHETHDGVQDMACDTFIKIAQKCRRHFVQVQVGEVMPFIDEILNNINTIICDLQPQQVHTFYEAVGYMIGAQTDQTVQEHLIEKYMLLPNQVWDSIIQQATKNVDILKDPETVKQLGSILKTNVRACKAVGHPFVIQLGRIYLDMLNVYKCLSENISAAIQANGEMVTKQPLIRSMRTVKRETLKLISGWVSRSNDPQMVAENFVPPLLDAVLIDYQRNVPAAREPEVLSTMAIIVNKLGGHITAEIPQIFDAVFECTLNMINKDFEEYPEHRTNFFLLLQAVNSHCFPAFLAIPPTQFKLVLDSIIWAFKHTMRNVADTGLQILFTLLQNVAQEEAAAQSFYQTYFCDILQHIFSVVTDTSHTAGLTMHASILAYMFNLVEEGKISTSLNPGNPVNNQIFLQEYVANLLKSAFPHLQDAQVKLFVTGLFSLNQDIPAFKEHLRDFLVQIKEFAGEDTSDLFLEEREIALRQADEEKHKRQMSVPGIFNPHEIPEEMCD
inactive: [1] -0.064 | [2] 0.053 | [3] 0.044 | [4] -0.011 | [5] -0.013

TRAPPC3 (UniProt O43617)
inactive: [1] -0.025 | [2] 0.03 | [3] 0.036 | [4] -0.024 | [5] 0.007

TMEM161A (UniProt Q9NX61)
inactive: [1] -0.055 | [2] 0.017 | [3] 0.098 | [4] -0.133 | [5] 0.003

TRAPPC2L (UniProt Q9UL33)
Chain of UniProt Q9UL33 (Q9UL33 whole entry, looked up): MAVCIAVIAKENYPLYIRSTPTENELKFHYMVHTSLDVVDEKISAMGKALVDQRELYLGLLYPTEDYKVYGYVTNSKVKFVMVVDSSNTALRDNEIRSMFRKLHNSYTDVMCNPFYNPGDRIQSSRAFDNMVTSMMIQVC
inactive: [1] -0.014 | [2] -0.044 | [3] -0.058 | [4] -0.063 | [5] 0.038

TNPO3 (UniProt Q9Y5L0)
inactive: [1] -0.035 | [2] 0.063 | [3] 0.014 | [4] -0.022 | [5] -0.007

UGGT1 (UniProt Q9NYU2)
inactive: [1] 0.032 | [2] 0.027 | [3] -0.003 | [4] -0.007 | [5] -0.021

UBIAD1 (UniProt Q9Y5Z9)
Chain of UniProt Q9Y5Z9 (Q9Y5Z9 whole entry, looked up): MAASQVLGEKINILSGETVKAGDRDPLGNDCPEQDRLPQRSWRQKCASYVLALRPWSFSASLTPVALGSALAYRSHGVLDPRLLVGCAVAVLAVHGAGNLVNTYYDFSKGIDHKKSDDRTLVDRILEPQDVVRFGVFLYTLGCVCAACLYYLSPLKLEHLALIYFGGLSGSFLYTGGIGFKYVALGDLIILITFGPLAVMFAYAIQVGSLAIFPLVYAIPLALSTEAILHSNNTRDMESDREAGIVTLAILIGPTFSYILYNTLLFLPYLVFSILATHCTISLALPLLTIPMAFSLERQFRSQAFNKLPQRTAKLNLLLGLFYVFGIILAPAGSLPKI
inactive: [1] 0.012 | [2] 0.029 | [3] 0.068 | [4] -0.074 | [5] 0.093

VWA8 (UniProt A3KMH1)
inactive: [1] -0.03 | [2] 0.023 | [3] 0.091 | [4] -0.044 | [5] -0.052

VPS28 (UniProt Q9UK41)
Chain of UniProt Q9UK41 (Q9UK41 whole entry, looked up): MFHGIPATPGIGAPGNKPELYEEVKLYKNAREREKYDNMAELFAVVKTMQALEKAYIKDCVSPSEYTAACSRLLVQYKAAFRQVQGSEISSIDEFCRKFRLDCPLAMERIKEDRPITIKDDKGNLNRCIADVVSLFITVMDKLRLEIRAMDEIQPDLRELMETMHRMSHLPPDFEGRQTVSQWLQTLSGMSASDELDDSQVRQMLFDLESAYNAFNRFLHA
inactive: [1] -0.075 | [2] 0.023 | [3] 0.064 | [4] 0.011 | [5] -0.01

WDCP (UniProt Q9H6R7)
inactive: [1] 0.013 | [2] 0 | [3] -0.015 | [4] 0.039 | [5] 0.145

USP14 (UniProt P54578)
Chain of UniProt P54578 (P54578 whole entry, looked up): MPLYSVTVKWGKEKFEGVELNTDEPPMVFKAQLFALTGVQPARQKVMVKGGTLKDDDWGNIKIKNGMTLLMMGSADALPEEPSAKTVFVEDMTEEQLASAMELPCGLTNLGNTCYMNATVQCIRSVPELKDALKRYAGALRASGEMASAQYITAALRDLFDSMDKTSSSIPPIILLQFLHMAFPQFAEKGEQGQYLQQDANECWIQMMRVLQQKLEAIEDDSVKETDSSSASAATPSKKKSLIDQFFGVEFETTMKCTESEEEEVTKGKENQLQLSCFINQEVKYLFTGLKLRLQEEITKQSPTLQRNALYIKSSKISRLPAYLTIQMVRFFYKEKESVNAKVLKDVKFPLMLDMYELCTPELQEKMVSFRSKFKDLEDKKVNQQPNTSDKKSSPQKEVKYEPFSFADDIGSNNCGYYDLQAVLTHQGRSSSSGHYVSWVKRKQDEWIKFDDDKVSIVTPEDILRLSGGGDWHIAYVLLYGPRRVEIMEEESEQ
inactive: [1] -0.031 | [2] 0.03 | [3] 0.046 | [4] -0.028 | [5] -0.025

VTA1 (UniProt Q9NP79)
inactive: [1] 0.007 | [2] 0.062 | [3] 0.104 | [4] -0.075 | [5] -0.025

WDR46 (UniProt O15213)
inactive: [1] 0.058 | [2] -0.35 | [3] -0.302 | [4] 0.246 | [5] -0.005

TPP1 (UniProt O14773)
inactive: [1] 0.019 | [2] 0.048 | [3] -0.02 | [4] 0.036 | [5] -0.067

TMEM164 (UniProt Q5U3C3)
inactive: [1] -0.195 | [2] -0.047 | [3] 0.257 | [4] -0.22 | [5] 0.068

TMEM214 (UniProt Q6NUQ4)
inactive: [1] 0.023 | [2] 0.044 | [3] 0.005 | [4] -0.002 | [5] -0.024

UFM1 isoform 2 (UniProt P61960)
inactive: [1] -0.032 | [2] -0.009 | [3] 0.066 | [4] -0.069 | [5] -0.048

WDR18 (UniProt Q9BV38)
inactive: [1] 0 | [2] 0.011 | [3] -0.019 | [4] -0.037 | [5] 0.019

TMEM192 (UniProt Q8IY95)
Chain of UniProt Q8IY95 (Q8IY95 whole entry, looked up): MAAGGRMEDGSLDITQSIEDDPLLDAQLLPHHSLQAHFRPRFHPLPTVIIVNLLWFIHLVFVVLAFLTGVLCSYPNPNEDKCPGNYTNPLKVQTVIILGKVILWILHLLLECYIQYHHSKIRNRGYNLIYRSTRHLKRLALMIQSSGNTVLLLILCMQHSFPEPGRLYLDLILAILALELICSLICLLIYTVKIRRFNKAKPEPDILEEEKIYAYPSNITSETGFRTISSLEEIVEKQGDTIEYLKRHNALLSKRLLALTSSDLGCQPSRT
inactive: [1] 0.02 | [2] -0.03 | [3] 0.018 | [4] -0.024 | [5] 0.032

TTC38 (UniProt Q5R3I4)
inactive: [1] 0.046 | [2] 0.049 | [3] 0.032 | [4] -0.061 | [5] -0.016

TXNL1 (UniProt O43396)
inactive: [1] 0.005 | [2] 0.051 | [3] 0.056 | [4] -0.01 | [5] 0.015

UTP3 (UniProt Q9NQZ2)
inactive: [1] 0.049 | [2] -0.312 | [3] -0.041 | [4] 0.042 | [5] -0.007

TPR (UniProt P12270)
inactive: [1] 0.053 | [2] 0.014 | [3] 0.001 | [4] 0.083 | [5] 0.043

UBXN10 (UniProt Q96LJ8)
inactive: [1] 0.011 | [2] 0.014 | [3] 0.024 | [4] 0.018 | [5] 0.063

VPS8 (UniProt Q8N3P4)
inactive: [1] -0.08 | [2] 0.106 | [3] 0.042 | [4] -0.034 | [5] 0.017

UBE2J1 (UniProt Q9Y385)
inactive: [1] -0.061 | [2] -0.011 | [3] 0.05 | [4] -0.039 | [5] -0.068

UBC (UniProt P0CG48)
inactive: [1] 0.023 | [2] 0.087 | [3] 0.058 | [4] -0.019 | [5] -0.061

WAPL isoform 3 (UniProt Q7Z5K2)
inactive: [1] -0.116 | [2] 0.021 | [3] 0.138 | [4] -0.08 | [5] 0.095

TMEM184C (UniProt Q9NVA4)
Chain of UniProt Q9NVA4 (Q9NVA4 whole entry, looked up): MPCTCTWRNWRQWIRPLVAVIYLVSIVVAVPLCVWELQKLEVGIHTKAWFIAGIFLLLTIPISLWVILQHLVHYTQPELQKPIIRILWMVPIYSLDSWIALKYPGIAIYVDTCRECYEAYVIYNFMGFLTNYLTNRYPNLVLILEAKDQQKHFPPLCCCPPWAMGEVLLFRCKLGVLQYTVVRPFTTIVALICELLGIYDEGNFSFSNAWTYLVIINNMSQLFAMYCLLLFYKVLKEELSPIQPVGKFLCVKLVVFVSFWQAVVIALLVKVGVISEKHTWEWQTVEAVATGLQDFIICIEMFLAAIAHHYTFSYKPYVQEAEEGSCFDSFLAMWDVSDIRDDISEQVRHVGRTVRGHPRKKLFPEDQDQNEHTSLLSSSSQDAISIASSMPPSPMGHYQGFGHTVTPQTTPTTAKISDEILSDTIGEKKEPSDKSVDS
inactive: [1] 0 | [2] 0.078 | [3] 0.022 | [4] 0.045 | [5] 0.22

TMEM9B (UniProt Q9NQ34)
inactive: [1] 0.043 | [2] 0.074 | [3] 0.093 | [4] -0.041 | [5] -0.011

TMEM128 (UniProt Q5BJH2)
Chain of UniProt Q5BJH2 (Q5BJH2 whole entry, looked up): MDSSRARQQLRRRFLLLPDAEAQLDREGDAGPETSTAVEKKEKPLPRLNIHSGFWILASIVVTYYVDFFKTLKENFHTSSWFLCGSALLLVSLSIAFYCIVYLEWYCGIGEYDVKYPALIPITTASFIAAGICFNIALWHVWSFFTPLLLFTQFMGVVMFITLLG
inactive: [1] -0.038 | [2] -0.001 | [3] 0.185 | [4] -0.1 | [5] 0

VPS35L (UniProt Q7Z3J2)
inactive: [1] -0.046 | [2] -0.13 | [3] 0.011 | [4] -0.024 | [5] 0

USP34 (UniProt Q70CQ2)
inactive: [1] -0.083 | [2] 0.081 | [3] 0.142 | [4] -0.003 | [5] 0.034

VPS33A (UniProt Q96AX1)
inactive: [1] -0.039 | [2] 0.053 | [3] 0.147 | [4] 0.059 | [5] -0.041

UBAP2L isoform 5 (UniProt Q14157)
inactive: [1] 0.055 | [2] 0.036 | [3] 0 | [4] -0.016 | [5] 0.017

TMEM70 (UniProt Q9BUB7)
inactive: [1] -0.002 | [2] 0.065 | [3] 0.057 | [4] -0.05 | [5] -0.002

TRMT2A (UniProt Q8IZ69)
inactive: [1] -0.008 | [2] -0.042 | [3] -0.026 | [4] 0.1 | [5] 0.058

VPS11 (UniProt Q9H270)
inactive: [1] -0.089 | [2] 0.014 | [3] 0.118 | [4] -0.001 | [5] -0.047

USP48 isoform 8 (UniProt Q86UV5)
inactive: [1] -0.073 | [2] 0.106 | [3] 0.191 | [4] -0.012 | [5] 0.119

UBE2D1 (UniProt P51668)
inactive: [1] -0.053 | [2] -0.014 | [3] 0.065 | [4] -0.081 | [5] -0.035

TP53BP1 isoform 2 (UniProt Q12888)
inactive: [1] -0.025 | [2] -0.016 | [3] 0.025 | [4] 0.001 | [5] 0.032

VPS16 (UniProt Q9H269)
inactive: [1] -0.188 | [2] 0.048 | [3] 0.106 | [4] -0.021 | [5] -0.038

TTI1 (UniProt O43156)
inactive: [1] -0.034 | [2] 0.136 | [3] 0.022 | [4] -0.025 | [5] -0.085

TSC2 (UniProt P49815)
inactive: [1] 0.062 | [2] 0.099 | [4] -0.044 | [5] 0.317

TMEM41A (UniProt Q96HV5)
Chain of UniProt Q96HV5 (Q96HV5 whole entry, looked up): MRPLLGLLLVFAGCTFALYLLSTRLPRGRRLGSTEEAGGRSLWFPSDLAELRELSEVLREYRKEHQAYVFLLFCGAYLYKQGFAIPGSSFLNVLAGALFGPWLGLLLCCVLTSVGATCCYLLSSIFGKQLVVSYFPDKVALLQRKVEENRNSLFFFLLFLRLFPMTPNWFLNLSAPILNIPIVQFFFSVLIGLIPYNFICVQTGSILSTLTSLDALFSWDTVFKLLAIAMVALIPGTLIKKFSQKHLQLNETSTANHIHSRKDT
inactive: [1] 0.01 | [3] 0.06 | [4] -0.08
